Tau FP inhib = qHTS for Inhibitors of Tau Fibril Formation, Fluorescence Polarization. Microtubule-associated protein tau (Homo sapiens), P10636. K18 P301L tau heparin fibrillization, Alexa594 FP, 6 h. Potency, µM (titrated, usually from 57.7 µM), hits mostly inhibitors. hit rate 0.39% among 280,000. AID 1468, 2008; note: nearly all actives have a fitted effect of over 55% in size
Target sequence (P10636 561-689 P618L limits assumed): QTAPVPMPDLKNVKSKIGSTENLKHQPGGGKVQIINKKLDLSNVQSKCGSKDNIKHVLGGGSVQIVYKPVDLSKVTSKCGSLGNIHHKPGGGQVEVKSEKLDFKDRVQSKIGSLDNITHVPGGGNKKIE
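FP of Alexa 594-tau after heparin (20 uM) induction. Substrate: human K18 P301L, 15 uM unlabeled, 0.24 uM labeled. Buffer 100 mM sodium acetate pH 7. 6 hr, 37 C.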
Coupling enz = qHTS Assay for Inhibitors of Fructose-1,6-bisphosphate Aldolase from Giardia Lamblia: Coupling assay counterscreen; coupling enzyme system counterscreen, AmpLite Red fluorescence; activity change, negative = inhibition, % at 58.2 µM, hits read low; hit rate 0.67% among 290,000; AID 2472, 2010; in the data active = activity change below about -30%
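Fluorescence at 525 nm excitation and 598 nm emission measured inhibition of the coupled detection system without aldolase. Compounds (at 57.5 uM final) were preincubated 10 min at room temperature with coupling enzyme reagent before a 20 min substrate/AmpLite Red step.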
Tau fluor cs = Counterscreen qHTS for Inhibitors of Tau Fibril Formation, Fluorescence Polarization. Potency, µM (titrated, usually from 57.7 µM). hit rate 0.93% among 280,000. tau K18 P301L Alexa594 fluorescence, heparin fibrillization; note: nearly all actives have a fitted effect of over 55% in size
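Human tau K18 P301L (15 uM unlabeled, 0.24 uM Alexa 594-labeled) in 100 mM sodium acetate pH 7 with 20 uM heparin, 6 hr at 37 C. ThT 30 uM added, 1 hr ambient; Alexa 594 FP and total fluorescence read at 555/632 nm.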
Sfp inh = qHTS Assay for Inhibitors of Bacillus subtilis Sfp phosphopantetheinyl transferase (PPTase); 4'-phosphopantetheinyl transferase ffp (Bacillus subtilis), Q9F4F7; Biochemical Sfp PPTase activity, qHTS; Potency, µM, actives largely listed as inhibitors; hit rate 3.5% among 310,000; AID 1490, 2009;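 note: the enzyme is Sfp with the accession as filed and its product quenches rhodamine fluorescence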
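Step 1, compound plus 15 nM Sfp-PPTase, 15 min, room temperature. Step 2, add rhodamine-CoA (5 uM) and BHQ-2-YbbR (12.5 uM). Step 3, read 525/598 nm fluorescence at 0 and 30 min.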
Tau ThT inhib = qHTS for Inhibitors of Tau Fibril Formation, Thioflavin T Binding | Microtubule-associated protein tau (Homo sapiens), P10636 | recombinant tau K18 P301L, heparin-induced fibrillization, ThT fluorescence | Potency, µM (series often up to 57.4 µM), hits mostly inhibitors | hit rate 2.1% among 270,000 | AID 1460, 2008; note: nearly all actives have a fitted effect of over 55% in size
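ThT emission at 510 nm, taken 1 hr after adding 30 uM dye, quantifies aggregates formed when 20 uM heparin acts on human tau K18 P301L for 6 hr at 37 C.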
Large screens that a line does not name were inactive; ! = a repeat was not active; [ ] = another dose, or the depositor's remark. In the library only some 5.2% were active in any assay of this set; here they are far more common. Unless noted, calls come from the whole dose curve; as a rule, active = well fitted curve in the direction sought with a large enough effect; inconclusive = small, poorly fitted or top-dose-only effect, or another doubt; inactive = no such curve, though single readings can be large; an effect the other way counts as inactive or inconclusive.

COc1ccc(Cn2c(=O)c3oc4ccccc4c3n(Cc3ccccc3)c2=O)cc1	none (no result: Coupling enz, Sfp inh)
Cc1ccc(CN2CCc3[nH]c(=S)[nH]c(=O)c3C2)cc1	none (no result: Tau FP inhib, Coupling enz, Tau fluor cs, Tau ThT inhib)
COC(=O)c1ccc(Cn2cc(/C=C\[N+](=O)[O-])c3ccccc32)o1	Sfp inh 56µM (no result: Tau FP inhib, Tau fluor cs, Tau ThT inhib)
CN1c2c(nc(N)[nH]c2=O)NCC1CNc1ccc(C(=O)NC(CCC(=O)O)C(=O)O)cc1 (stereo not given)	none (no result: Tau FP inhib, Coupling enz, Tau fluor cs, Tau ThT inhib)
COc1cc(C(=S)N2CCCC2)cc(OC)c1O	Sfp inh 50µM
CCN(c1ccccc1)S(=O)(=O)c1nnc(NC(=O)COc2ccccc2F)s1	Tau FP inhib inconclusive, Tau ThT inhib 4.47µM (no result: Coupling enz, Sfp inh)
Cc1cc(C(=O)N/N=C/c2cccc([N+](=O)[O-])c2O)n[nH]1	Tau ThT inhib 14µM
COC(=O)c1ccc(OCCCCN2CC(C)OC(C)C2)cc1 (stereo not given)	Sfp inh 56µM
CCc1ccc(NC(=O)CSc2ccc(-c3ccco3)nn2)cc1	Sfp inh 35µM
O=C(Cn1ncc2c1-c1ccccc1OC2)N(Cc1ccco1)C1CCCCC1	Tau ThT inhib inconclusive
Cc1cc(C2=NNC(=NC3CC3)SC2)c(C)n1-c1ccccc1F	Sfp inh 44.7µM
CC(=O)Nc1ccc(NC2=C/C(=N/S(=O)(=O)c3cccs3)c3ccccc3C2=O)cc1	Tau FP inhib inconclusive, Coupling enz -35, Tau fluor cs 5µM[quencher], Tau ThT inhib inconclusive
Cc1ccccc1CCNC(=O)c1cc2cc(S(=O)(=O)N3CCCCC3)ccc2n1C	none (no result: Coupling enz, Sfp inh)
COc1ccc(S(=O)(=O)/N=C2\C=C(Nc3ccc(O)cc3)C(=O)c3ccccc32)cc1	Coupling enz -32 (no result: Tau FP inhib, Tau fluor cs, Tau ThT inhib)
c1ccc(Cc2nnc3sc(C4COc5ccccc5O4)nn23)cc1 (stereo not given)	Sfp inh inconclusive, Tau ThT inhib inconclusive
COc1ccc(C2C(C#N)=C(N)Oc3c2sc2nc(C)cc(C)c32)cc1 (stereo not given)	Tau FP inhib inconclusive, Tau fluor cs inconclusive, Tau ThT inhib 25µM
COc1cccc(CNC(=O)c2c(C)nn(-c3ccc(F)cc3)c2-n2cccc2)c1	none (no result: Coupling enz, Sfp inh)
c1cc2c(cc1C1CCCCC1)c1c3n2CCN[C@H]3CCC1	Sfp inh 5.62µM, Tau ThT inhib inconclusive
O=C(Cc1cccs1)N=Nc1c(O)[nH]c2ccc(Br)cc12	Tau ThT inhib inconclusive
COc1ccc(N=C2C(=Nc3ccc(OC)cc3)N(c3ccc(OC)cc3)C(=S)N2C(=O)c2ccc(OC)cc2)cc1	Tau ThT inhib 28.2µM
CCCCc1nc2c(c3c1C[C@H](C)OC3)CN(C(=O)COC)CC2	none
CCOC(=O)c1c(NC(=S)N2CCCCC2)sc2c1CCN(C(=O)OCC)C2	Sfp inh inconclusive, Tau ThT inhib inconclusive
O=C(O)c1ccc(Cn2cc(/C=C\[N+](=O)[O-])c3ccccc32)o1	none (no result: Tau FP inhib, Tau fluor cs, Tau ThT inhib)
Cc1c(O)nc(SC2CC(=O)N(c3ccccc3)C2=O)[nH]c1=O (stereo not given)	Sfp inh 79.4µM
Cc1cccc(C2NC(=O)c3c(sc(C)c3C)N2)c1O (stereo not given)	Sfp inh 89.1µM, Tau ThT inhib 15.8µM
CCCCCCCCCCCCCC[C@@H](O)[C@@H](O)[C@H](CO)NC(C)=O	Sfp inh inconclusive (no result: Tau FP inhib, Tau fluor cs, Tau ThT inhib)
CC(/C=N/n1c(-c2ccco2)n[nH]c1=S)=C\c1ccco1	Sfp inh 45µM, Tau ThT inhib inconclusive
CCOC(=O)CN1CCC(c2cc(-c3ccc(Cl)cc3)n[nH]2)CC1	none (no result: Tau FP inhib, Tau fluor cs, Tau ThT inhib)
COC(=O)c1c(NC(=O)CCCC(=O)O)sc(C)c1C	none
c1cc(-c2nsc(-c3ccncc3)n2)ccn1	Sfp inh 45µM, Tau ThT inhib inconclusive
COc1cc(-c2nc3nc[nH]n3c2Nc2ccc(C(C)C)cc2)ccc1O	Tau FP inhib inconclusive, Tau fluor cs inconclusive, Tau ThT inhib 25µM (no result: Coupling enz, Sfp inh)
O=C(c1cnccn1)N1CCC2(CCCN(c3ccncc3)C2)CC1	none (no result: Tau FP inhib, Tau fluor cs, Tau ThT inhib)
COc1ccc(-c2ccc(-c3noc(C(C)C)n3)c(OC)n2)cc1	Sfp inh 56µM, Tau ThT inhib inconclusive
COc1ccc(NC(=O)NC23CC4(C)CC(C)(CC(C)(C4)C2)C3)cc1OC	Tau fluor cs 13µM[quencher], Tau ThT inhib inconclusive
COC(=O)c1ccc(NC(=O)CN2CCCN(Cc3ccc(Cl)cc3)S2(=O)=O)cc1	none (no result: Coupling enz, Sfp inh)
COC(=O)C1=C(C(=O)OC)[C@@H]2N(C)c3ccc(OC)cc3[C@@]23C[C@@H](C(=O)OC)N(S(=O)(=O)c2c(C)noc2C)C3=N1	none
Cc1oc2c(c1C(=O)c1ccc(Cl)cc1)C(=O)C(=O)c1ccccc1-2	Tau FP inhib inconclusive, Coupling enz -79, Sfp inh inconclusive, Tau ThT inhib 2.2µM
COc1ccc(C(=O)O)nc1C	Sfp inh 44.7µM
CC(C)c1ccc(C(=O)CC2(O)C(=O)N(CCc3ccccc3)c3ccc(Cl)cc32)cc1 (stereo not given)	none (no result: Coupling enz, Sfp inh)
CC(C)C(=O)Nc1nc2cc3c(cc2s1)OCCO3	Tau fluor cs inconclusive (no result: Tau ThT inhib)
O=C(CSc1ccc2nnc(-c3cccnc3)n2n1)NCc1ccco1	Sfp inh 50µM, Tau ThT inhib inconclusive
Cc1cccnc1NC(=S)Nc1ccc(Br)cc1Cl	Sfp inh 20µM
Cc1cccc(CNc2nc(-c3ccc4c(c3)OCO4)nc3ccccc23)c1	Sfp inh inconclusive (no result: Tau FP inhib, Tau fluor cs, Tau ThT inhib)
O=C(/C=C/c1ccco1)Nc1nc(-c2ccc(F)c(F)c2)cs1	Sfp inh 22µM
CC(=O)c1c(C)[nH]c(C(=O)Nc2ccc(C)c(S(=O)(=O)N(C)C)c2)c1C	none
N=C1S/C(=C\c2ccco2)C(=O)N1c1nccs1	Sfp inh inconclusive, Tau ThT inhib 16µM
CCOc1ccc(C(=O)CCC(=O)O)cc1	none
Cc1cnc(CNc2cc(-c3ccc(N(C)C)cc3)ncn2)cn1	none (no result: Tau FP inhib, Tau fluor cs, Tau ThT inhib)
Cc1cccc(C(=O)Nc2cccc(OCc3cc(=O)n4c(C)csc4n3)c2)c1	none (no result: Coupling enz, Sfp inh)
Cn1c(-c2ccc(Br)o2)nc2ccccc21	Sfp inh 40µM
Cc1ccc(Nc2nnc(-c3ccc(C)c(S(=O)(=O)N4CCOCC4)c3)c3ccccc23)c(C)c1	Tau ThT inhib inconclusive (no result: Coupling enz, Sfp inh)
Oc1ccc2c(c1)c1c3n2CCNC3CCC1 (stereo not given)	none (no result: Tau FP inhib, Tau fluor cs, Tau ThT inhib)

Source: PubChem (National Center for Advancing Translational Sciences (NCATS))
